Bioassay records: PubChem, National Center for Advancing Translational Sciences (NCATS)
VP16 counter = VP16 counterscreen qHTS for inhibitors of ROR gamma transcriptional activity | Drosophila S2 Gal4-VP16 UAS-luciferase, luminescence, 20 h | Potency, µM (highest dose often 53.6 µM), inactives show at the top dose activity, negative = inhibition, usual class: inhibitors | actives 3.5% (n = 310,000) | AID 2546, 2010;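 further: Gal4-VP16 expression switched on by copper sulfate through the metallothionein promoter; nearly all actives have a fitted effect of over 50% in size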
RORgamma inh = qHTS for inhibitors of ROR gamma transcriptional activity. Drosophila S2 Gal4-RORgamma UAS-luciferase reporter, 20 h. Nuclear receptor ROR-gamma (Mus musculus), P51450. Potency, µM (titrated, usually from 53.6 µM), inactives show top-dose activity change, negative = inhibition, actives largely listed as inhibitors. actives 5.4% (n = 310,000); further: nearly all actives have a fitted effect of over 60% in size
Target sequence (P51450 whole entry, looked up, the tested form may be a part): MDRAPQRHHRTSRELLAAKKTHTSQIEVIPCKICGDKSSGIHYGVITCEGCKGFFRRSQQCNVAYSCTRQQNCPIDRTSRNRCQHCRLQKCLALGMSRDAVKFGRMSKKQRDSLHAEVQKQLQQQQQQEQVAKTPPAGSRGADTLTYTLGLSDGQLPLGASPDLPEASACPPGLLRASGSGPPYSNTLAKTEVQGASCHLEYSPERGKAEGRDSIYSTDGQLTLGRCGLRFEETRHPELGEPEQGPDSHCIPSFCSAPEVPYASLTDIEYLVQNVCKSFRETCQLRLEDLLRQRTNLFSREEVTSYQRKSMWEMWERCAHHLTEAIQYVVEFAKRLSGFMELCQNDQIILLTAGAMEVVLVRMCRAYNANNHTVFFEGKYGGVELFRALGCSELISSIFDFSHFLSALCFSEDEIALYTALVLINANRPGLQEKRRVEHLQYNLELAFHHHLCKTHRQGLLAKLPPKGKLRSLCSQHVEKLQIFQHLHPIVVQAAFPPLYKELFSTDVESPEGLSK
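Stable Schneider cell line, Gal4 DNA-binding domain fused to ROR gamma, UAS-luciferase. Cmpd 1 hr RT → CuSO4 700 uM final → 20 hr RT → luciferase reagent 10 min → luminescence.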
Luc counter = Counterscreen for Luciferase (Kinase-Glo TM) Inhibition | Kinase-Glo luciferase, ATP luminescence, 8 min | Potency, µM (doses to about 38.3 µM), for the others: at the top dose activity change, negative = inhibition, most hits filed as inhibitors | actives 0.28% (n = 200,000) | Luciferin 4-monooxygenase (Photuris pensylvanica), Q27757; further: nearly all actives have a fitted effect of over 60% in size
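Compounds were added to a substrate mix at pH 7.2 (50 mM imidazole, 10 uM ATP, within the enzyme's linear range), followed by Kinase-Glo detection reagent; luminescence was measured after 8 minutes at ambient temperature.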
Starred values were filed as active, the others as inactive; [ ] = remark or other dose. A selection: hits, their analogues and other compounds. The true share with any hit is near 6.2%. The call rests on the fitted dose curve; in most records, active means well fitted curve in the direction sought with a large enough effect; inconclusive means small, poorly fitted or top-dose-only effect, or another doubt; inactive means no such curve, though single readings can be large; an effect the other way counts as inactive or inconclusive. On the % scale 0 is the no-effect control and ±100 the full control effect; potency means the concentration at half of the fitted maximal effect.

Screening Cc1ccc([N+](=O)[O-])cc1NC(=O)C(C)NS(=O)(=O)c1ccc(F)cc1 (stereo not drawn) returned VP16 counter -2%, RORgamma inh 0% and Luc counter 2%.
CCN(CC)c1ccc(/C=C2/SC(=O)N(C(C)C)C2=O)o1 was read as VP16 counter 2.8µM*, RORgamma inh 5µM* and Luc counter -1%.
`O=C(Nc1ccccc1)O/N=C(\c1ccccc1)c1ccccn1` gave VP16 counter -7%, RORgamma inh 11µM* and Luc counter -2%.
Screening CN1C[C@@H]2C[C@@H](c3ccc(C#CC(C)(C)O)s3)N3CCC[C@@]23C1=O returned VP16 counter -3%, RORgamma inh 6% and Luc counter 3%.
For CCN(C(=S)NCc1ccccc1)c1cccc2ccccc12 the results were VP16 counter inconclusive, RORgamma inh 7.1µM* and Luc counter -1%.
Screening Cn1c(=O)[nH]c(=O)c2c1nc(Br)n2CC(O)c1ccccc1 (stereo not drawn) returned VP16 counter -3%, RORgamma inh 2% and Luc counter -2%.
CC(C)c1ccc(-n2c(-c3ccccc3)c[n+]3c2CCc2ccccc2-3)cc1 was read as VP16 counter 3.5µM*, RORgamma inh 4.5µM* and Luc counter 0%.
CC(C)=NOCc1ccc(-c2cc(-c3ccccc3)no2)cc1 was read as VP16 counter 5%[10 µM] and RORgamma inh -12%[10 µM].
Screening CCCn1c(SCC(=O)NC(C)(C)C)nnc1-c1ccco1 returned VP16 counter -16%, RORgamma inh 5% and Luc counter -2%.
Screening CCCC(=O)NC(c1ccc(N(C)C)cc1)c1ccc2cccnc2c1O (stereo not drawn) returned VP16 counter 2.8µM* and RORgamma inh 2.5µM*.
CCOc1ccccc1NC(=O)CNC(=O)CNC(=O)Cc1ccccc1 was read as VP16 counter 3% and RORgamma inh 5%.
COc1ccc(/C=N/NC(=O)c2ccccc2O)cc1COc1ccccn1 was read as VP16 counter 6% and RORgamma inh -9%.
Screening COc1cc(/C=N/NC(=O)c2cncc(Br)c2)cc([N+](=O)[O-])c1O returned VP16 counter inconclusive and RORgamma inh 0.32µM*.
For CCOC(=O)N1CCN(C(=O)c2ccc3c(=O)n(-c4ccc(OC)cc4)c(=S)[nH]c3c2)CC1 the results were VP16 counter -10%, RORgamma inh 7% and Luc counter 1%.
For COC(=O)N/N=C(\C)c1cccc(C(F)(F)F)c1 the results were VP16 counter -4%, RORgamma inh 11% and Luc counter -4%.
COC(=O)c1cccc(NC(=O)NC(=O)c2ccccc2Cl)c1 was read as VP16 counter -13% and RORgamma inh inconclusive.
CC1=N/C(=C\c2ccc([N+](=O)[O-])cc2)C(=O)N1c1cc(Cl)ccc1C was read as VP16 counter -14%, RORgamma inh 24% and Luc counter -2%.
`O=C(Nc1cccc2ncccc12)C(c1ccccc1)c1ccccc1` gave VP16 counter 3%, RORgamma inh 16% and Luc counter -1%.
Screening CC(C)(C)NC(=O)c1cc(C(C)(C)C)c(O)c(C(C)(C)C)c1 returned VP16 counter inconclusive, RORgamma inh -20% and Luc counter 1%.
`CC(C)Cn1c(N)c(C(=O)CSc2nc3ccccc3c(=O)n2CCCN2CCOCC2)c(=O)n(C)c1=O` gave VP16 counter -5%, RORgamma inh 16% and Luc counter -3%.
`COc1ccc(/C=N/NC(=O)c2cccc([N+](=O)[O-])c2)cc1OC(=O)c1ccccc1` gave VP16 counter inconclusive, RORgamma inh inconclusive and Luc counter -4%.
`CCOC(=O)c1oc2c(c1C)C(=O)CCC2` gave VP16 counter -4%, RORgamma inh 24% and Luc counter 0%.
Screening O=c1cc(O)n(-c2ccccc2F)c(=S)[nH]1 returned VP16 counter 1%, RORgamma inh 2% and Luc counter -4%.
For C=C(C(=O)OC)C(NC(=O)OC)c1ccccc1 (stereo not drawn) the results were VP16 counter -5%, RORgamma inh -21% and Luc counter 2%.
For COC(=O)NNC(=O)Cc1cccc2ccccc12 the results were VP16 counter -11%, RORgamma inh -3% and Luc counter -1%.
`CCOc1ccccc1N1CN(C2CCCCC2)CNC1=S` gave VP16 counter 14µM* and RORgamma inh 3.2µM*.
`Cc1c(N(C)C(=O)COc2ccc3ccccc3c2)c(=O)n(-c2ccccc2)n1C` gave VP16 counter 10% and RORgamma inh -1%.
Screening COc1cc(NC(=S)Nc2ccc(Br)cc2Cl)c(OC)cc1Cl returned VP16 counter inconclusive, RORgamma inh inconclusive and Luc counter 2%.
O=C(NCc1ccccn1)Nc1ccccc1 was read as VP16 counter -15%, RORgamma inh -37% and Luc counter -28%.
Screening COCCCNC(=S)NNC(=O)c1cc(C2CC2)nc2ccccc12 returned VP16 counter inconclusive and RORgamma inh 2.8µM*.
`Cc1ccc(-c2nnc(SCc3nc4ccccc4[nH]3)n2Cc2ccco2)cc1` gave VP16 counter inconclusive, RORgamma inh 11µM* and Luc counter -5%.
`CCOC(=O)NNC(=O)C1CCC(C)CC1` (stereo not drawn) gave VP16 counter 2%, RORgamma inh 1% and Luc counter -1%.
Oc1cccc(/C=N/NC(=S)Nc2cccnc2)c1O was read as VP16 counter 5.6µM*, RORgamma inh 4.5µM* and Luc counter -3%.
For C=CCNC(=S)NNC(=O)c1ccc(OCCCC)cc1 the results were VP16 counter inconclusive, RORgamma inh 8.9µM* and Luc counter -2%.
For Oc1ccc(Cn2ccnc2)c2cccnc12 the results were VP16 counter inconclusive, RORgamma inh inconclusive and Luc counter 3%.
For Nc1ccc2nc(-c3cccnc3)[nH]c2c1 the results were VP16 counter 7%, RORgamma inh 31% and Luc counter -20%.
O=C(COc1ccccc1[N+](=O)[O-])Nc1cccnc1 was read as VP16 counter -6% and RORgamma inh 0%.
For CCOC(=O)Cc1csc(NC(=O)c2ccc(Br)s2)n1 the results were VP16 counter -4%, RORgamma inh 2% and Luc counter -6%.
Cc1cc(NC(=S)NC(=O)c2ccccc2)ccc1-c1cc2ccccc2oc1=O was read as VP16 counter -48%, RORgamma inh 0.4µM* and Luc counter -1%.
Cc1ccc(NS(=O)(=O)c2ccc3c(c2)n(C)c(=O)n3C)c(C)c1 was read as VP16 counter 4% and RORgamma inh 12%.
For CCOC(=O)c1ccc(NC(=S)NCCc2ccccc2)cc1 the results were VP16 counter inconclusive and RORgamma inh 8.9µM*.
`COc1ccc(C(=O)NC(=S)Nc2cccc(S(=O)(=O)N3CCOCC3)c2)cc1` gave VP16 counter -9%, RORgamma inh 22µM* and Luc counter 0%.
For O=C(NNC1=NS(=O)(=O)c2ccccc21)c1ccc([N+](=O)[O-])cc1 the results were VP16 counter inconclusive and RORgamma inh 13µM*.
